From PubChem BioAssay (NCI)
Compounds without any hit were thinned out: in the full panel of roughly 79,000, 15% have a hit. The source made the active and inactive calls. Rule as the data show it: active = growth inhibition above about 70%; inactive = the rest.

Assays:
[1] = NCI Yeast Anticancer Drug Screen. Data for the rad52 strain (AID 147);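 also: 0% = growth of vehicle-treated control cultures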; settings: S. cerevisiae rad52 mutant growth inhibition, stronger effect = higher value
Method in brief: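 Screen used a yeast mutant impaired in DNA repair. After compound exposure, growth was measured. Values reflect inhibition compared with vehicle-treated cells.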

[2] = NCI Yeast Anticancer Drug Screen. Data for the wt1 strain (AID 149);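 also: 0% = growth of vehicle-treated wt1 cultures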; settings: S. cerevisiae wt1 strain (SPY 50644) growth inhibition, stronger effect = higher value
Method in brief: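 The wt1 strain was treated with compounds, and growth was compared with vehicle-treated cultures to give inhibition.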

[3] = NCI Yeast Anticancer Drug Screen. Data for the rad50EPP+ strain (AID 151);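 also: 0% = growth of vehicle-treated control cultures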; settings: S. cerevisiae rad50 mutant strain, stronger effect = higher value
Method in brief: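 Exposing the rad50EPP+ strain to each compound, growth was compared with vehicle-only cultures to give inhibition.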

[4] = NCI Yeast Anticancer Drug Screen. Data for the mgt1 strain (AID 153); settings: S. cerevisiae mgt1 mutant growth inhibition, stronger effect = higher value
Method in brief: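 Genetically defined yeast (mgt1) treated with compound; inhibition of growth expressed against vehicle-treated controls.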

[5] = NCI Yeast Anticancer Drug Screen. Data for the rad50 strain (AID 155);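 also: 0% = growth of vehicle-only cultures of the same strain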; settings: S. cerevisiae rad50 strain growth inhibition, stronger effect = higher value
Method in brief: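 Cells are treated with compound, grown, and their growth is then scored against vehicle-only cultures of the same repair-deficient yeast strain.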

[6] = NCI Yeast Anticancer Drug Screen. Data for the mec2-1 strain (AID 157); settings: S. cerevisiae mec2-1 strain, stronger effect = higher value
Method in brief: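 Readout is yeast growth inhibition, normalised to vehicle-treated controls, in the mec2-1 strain exposed to compound.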

[7] = NCI Yeast Anticancer Drug Screen. Data for the rad14 strain (AID 159);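 also: 0% = growth of vehicle-treated control cultures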; settings: S. cerevisiae rad14 strain growth inhibition, stronger effect = higher value
Method in brief: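 Readout: yeast growth inhibition, referenced to vehicle-only cultures. Strain bears a defined alteration in DNA damage repair.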

[8] = NCI Yeast Anticancer Drug Screen. Data for the sgs1 mgt1 strain (AID 161);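 also: 0% = growth of cultures given vehicle only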; settings: S. cerevisiae sgs1 mgt1 strain, stronger effect = higher value
Method in brief: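 Percent growth inhibition was derived by comparing compound-exposed mutant yeast with vehicle-exposed cultures. The strain carries alterations in DNA damage repair.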

[9] = NCI Yeast Anticancer Drug Screen. Data for the cln2 rad14 strain (AID 165);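 also: 0% = growth equal to vehicle treated cultures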; settings: S. cerevisiae cln2 rad14 strain, stronger effect = higher value
Method in brief: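 Relative to vehicle controls, growth inhibition of compound-treated cln2 rad14 yeast was recorded.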

[10] = NCI Yeast Anticancer Drug Screen. Data for the bub3 strain (AID 167); settings: S. cerevisiae bub3 mutant strain, stronger effect = higher value
Method in brief: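 Part of a panel of yeast mutants defective in DNA damage repair or cell cycle regulation. Each strain is grown with compound, and inhibition is calculated relative to solvent-treated cultures.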

[11] = NCI Yeast Anticancer Drug Screen. Data for the wt2 strain (AID 169);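 also: 0% = growth of vehicle-treated yeast cultures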; settings: S. cerevisiae wt2 strain growth inhibition, stronger effect = higher value
Method in brief: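 Values express reduction in yeast growth under compound treatment, referenced to vehicle-treated cells.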

[12] = NCI Yeast Anticancer Drug Screen. Data for the mlh1 strain (AID 171);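 also: 0% = growth of vehicle-treated control cultures of the same strain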; settings: S. cerevisiae mlh1 strain growth inhibition, stronger effect = higher value
Method in brief: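 Steps: expose the defined-mutant yeast strain to compound; expose a parallel culture to vehicle; measure growth; express compound effect as inhibition relative to the vehicle culture.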

[13] = NCI Yeast Anticancer Drug Screen. Data for the sgs1 strain (AID 173);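 also: 0% = growth of vehicle-only control cultures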; settings: S. cerevisiae sgs1 mutant, stronger effect = higher value
Method in brief: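 Treat defined-mutant yeast with compound; measure growth; calculate inhibition relative to vehicle-treated cells.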

[14] = NCI Yeast Anticancer Drug Screen. Data for the mlh1 rad18 strain (AID 175); settings: S. cerevisiae mlh1 rad18 strain growth inhibition, stronger effect = higher value
Method in brief: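 Test agents were incubated with a yeast strain of defined genotype (DNA damage repair defect). Inhibition of growth was derived by comparison with vehicle-exposed cultures.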

[15] = NCI Yeast Anticancer Drug Screen. Data for the rad18 strain (AID 177); settings: S. cerevisiae rad18 mutant growth inhibition, stronger effect = higher value
Method in brief: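 A genetically defined yeast mutant impaired in DNA damage repair was treated with test compounds, then its growth was measured against cultures receiving vehicle alone.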

[16] = at 5.0 µM (retest, dose inferred, filed as 0.5)
[17] = at 50.0 µM (retest, dose inferred, filed as 5.0)

Measured: growth inhibition

COC(=N)c1ccc(O)c(C)c1
active: [10]; [17] 78%
inactive: [1]; at 1.2 µM -3% | [1]; at 3.7 µM -6% | [1]; at 11.0 µM -11% | [1]; at 33.0 µM -16% | [1]; at 100.0 µM -5% | [2]; at 1.2 µM -6% | [2]; at 3.7 µM -5% | [2]; at 11.0 µM -6% | [2]; at 33.0 µM -5% | [2]; at 100.0 µM -3% | [3]; at 1.2 µM -1% | [3]; at 3.7 µM 1% | [3]; at 11.0 µM 5% | [3]; at 33.0 µM 11% | [3]; at 100.0 µM 9% | [4]; at 1.2 µM -4% | [4]; at 3.7 µM -3% | [4]; at 11.0 µM -2% | [4]; at 33.0 µM -3% | [4]; at 100.0 µM -3% | [5]; at 1.2 µM -7% | [5]; at 3.7 µM -19% | [5]; [16] -138% | [5]; at 11.0 µM -6% | [5]; at 33.0 µM 7% | [5]; [17] 10% | [5]; at 50.0 µM 50.4% | [5]; at 100.0 µM 3% | [6]; at 1.2 µM 0% | [6]; at 3.7 µM 0% | [6]; [16] -46% | [6]; at 11.0 µM -1% | [6]; at 33.0 µM 1% | [6]; [17] -21% | [6]; at 50.0 µM 2.2% | [6]; at 100.0 µM 1% | [7]; at 1.2 µM -3% | [7]; at 3.7 µM 0% | [7]; at 11.0 µM -2% | [7]; at 33.0 µM -4% | [7]; at 100.0 µM -1% | [8]; [16] -53% | [8]; [17] -40% | [8]; at 50.0 µM -8.2% | [9]; [16] -52% | [9]; [17] -22% | [9]; at 50.0 µM -38.2% | [10]; at 1.2 µM -3% | [10]; at 3.7 µM -5% | [10]; [16] -61% | [10]; at 11.0 µM 0% | [10]; at 33.0 µM -2% | [10]; at 50.0 µM 5.2% | [10]; at 100.0 µM 4% | [11]; at 1.2 µM -2% | [11]; at 3.7 µM 0% | [11]; at 11.0 µM -2% | [11]; at 33.0 µM -4% | [11]; at 100.0 µM -1% | [12]; at 1.2 µM 6% | [12]; at 3.7 µM -6% | [12]; at 11.0 µM -7% | [12]; at 33.0 µM -7% | [12]; at 100.0 µM -7% | [13]; at 1.2 µM -1% | [13]; at 3.7 µM -1% | [13]; at 11.0 µM -1% | [13]; at 33.0 µM -2% | [13]; at 100.0 µM -2% | [14]; [16] -123% | [14]; [17] -74% | [14]; at 50.0 µM -6.9% | [15]; at 1.2 µM -2% | [15]; at 3.7 µM -1% | [15]; at 11.0 µM 1% | [15]; at 33.0 µM 3% | [15]; at 100.0 µM 8%
